Data taken from PubChem BioAssay (Tox21).
Where “and” joins values, the source holds several entries; their conditions need not be identical. Equal entries are not always repeated. Results filed as inconclusive are left out. A call without a number means that no potency is given here. Some structures have more than one record in an assay (separate samples or runs), and their calls can disagree. Calls of active or inactive are those of the source. Unless noted, calls come from the whole dose curve; as a rule, active = well fitted curve in the direction sought with a large enough effect in the repeat runs; inconclusive = weak or mixed curves; inactive = no such curve, though single readings can be large; an effect the other way counts as inactive or inconclusive.

How the values were obtained:
[1] = qHTS assay to identify small molecule antagonists of the retinoid acid receptor (RAR) signaling pathway - cell viability counter screen (AID 1159551); note: nearly all actives have a fitted effect of over 35% in size
How it was run: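 Following overnight attachment, C3RL4 reporter cells received DMSO-dissolved compounds and then retinol (1 uM final). Six hours later at 37 C, ATP content was measured by CellTiter-Glo luminescence.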

[2] = qHTS assay to identify small molecule antagonists of the retinoic acid receptor (RAR) signaling pathway (AID 1159552; note: nearly all actives have a fitted effect of over 50% in size; note: potency is the fitted concentration of half-maximal effect)
How it was run: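 Quantitative HTS in C3RL4 RARE-luciferase reporter cells. Compounds were added with 1 uM (final) retinol; luminescence was read after 6 hr.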

[3] = qHTS assay to identify small molecule agonists of the retinoic acid receptor (RAR) signaling pathway (AID 1159553); note: potency is the fitted concentration of half-maximal effect
How it was run: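 Cell line C3RL4, RARE luciferase reporter. Treatment: compounds in DMSO, 6 hr, 37 C, 5% CO2, after overnight plating. Detection: luminescence, 30 min RT after reagent.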

[4] = qHTS assay to identify small molecule antagonists of the estrogen related receptor (ERR) signaling pathway from Tox21 library - cell viability counter screen (AID 1224834); note: nearly all actives have a fitted effect of over 30% in size; note: potency is the fitted concentration of half-maximal effect
How it was run: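 Viability readout (CellTiter-Fluor fluorescence, 30 min at 37 C) multiplexed with the ERR assay; cells treated 17.5 h at 37 C with compounds delivered in DMSO.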

[5] = molecular target: Luciferin 4-monooxygenase (Photinus pyralis) (UniProt P08659); assay: qHTS assay to identify small molecule inhibitors of firefly luciferase (AID 1224835); note: nearly all actives have a fitted effect of over 25% in size; note: potency is the fitted concentration of half-maximal effect
Luciferin 4-monooxygenase (Photinus pyralis), sequence (P08659 whole entry, looked up): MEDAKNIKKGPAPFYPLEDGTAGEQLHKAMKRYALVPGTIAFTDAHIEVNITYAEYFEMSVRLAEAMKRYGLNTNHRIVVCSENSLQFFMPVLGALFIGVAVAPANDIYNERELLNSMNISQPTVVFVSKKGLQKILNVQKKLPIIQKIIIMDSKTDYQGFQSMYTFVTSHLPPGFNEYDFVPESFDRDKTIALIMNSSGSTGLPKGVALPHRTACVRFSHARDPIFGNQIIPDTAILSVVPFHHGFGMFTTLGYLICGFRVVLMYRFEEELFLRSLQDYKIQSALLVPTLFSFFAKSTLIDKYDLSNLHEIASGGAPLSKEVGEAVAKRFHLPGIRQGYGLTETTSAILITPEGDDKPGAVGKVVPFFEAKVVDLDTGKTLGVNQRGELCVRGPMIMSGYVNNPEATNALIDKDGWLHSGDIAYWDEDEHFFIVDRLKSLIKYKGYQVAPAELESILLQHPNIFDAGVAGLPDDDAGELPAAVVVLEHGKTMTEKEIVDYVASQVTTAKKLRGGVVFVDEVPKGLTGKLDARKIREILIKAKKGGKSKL
How it was run: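 Inhibition of purified Photinus luciferase is measured by luminescence. Substrate levels (D-luciferin, ATP) sit at their KM values. Each compound is tested in a concentration series.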

[6] = qHTS assay to identify small molecule agonists of the constitutive androstane receptor (CAR) signaling pathway - cell viability counter screen (AID 1224836); note: nearly all actives have a fitted effect of over 45% in size; note: potency is the fitted concentration of half-maximal effect
How it was run: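 Counter screen multiplexed with the CAR reporter readout: HepG2 cells co-transfected with hCAR and the CYP2B6-2.2kb construct receive a 15-concentration compound series and 0.75 uM PK11195 (final), then CellTiter-Fluor fluorescence is read after 23 h.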

[7] = qHTS assay to identify small molecule antagonists of the constitutive androstane receptor (CAR) signaling pathway - cell viability counter screen (AID 1224837); note: nearly all actives have a fitted effect of over 45% in size; note: potency is the fitted concentration of half-maximal effect
How it was run: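 Fluorescence from CellTiter-Fluor served as the viability signal. Human hepatoma HepG2 cells stably bearing hCAR and CYP2B6-2.2kb received compound plus CITCO (50 nM final) for 23 hr.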

[8] = molecular target: Nuclear receptor subfamily 1 group I member 3 (Homo sapiens) (UniProt Q14994); assay: qHTS assay to identify small molecule antagonists of the constitutive androstane receptor (CAR) signaling pathway (AID 1224838);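 note: HepG2 cells stably expressing hCAR with CYP2B6 luciferase reporter stimulated by CITCO; nearly all actives have a fitted effect of over 40% in size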
Nuclear receptor subfamily 1 group I member 3 (Homo sapiens), sequence (Q14994 whole entry, looked up): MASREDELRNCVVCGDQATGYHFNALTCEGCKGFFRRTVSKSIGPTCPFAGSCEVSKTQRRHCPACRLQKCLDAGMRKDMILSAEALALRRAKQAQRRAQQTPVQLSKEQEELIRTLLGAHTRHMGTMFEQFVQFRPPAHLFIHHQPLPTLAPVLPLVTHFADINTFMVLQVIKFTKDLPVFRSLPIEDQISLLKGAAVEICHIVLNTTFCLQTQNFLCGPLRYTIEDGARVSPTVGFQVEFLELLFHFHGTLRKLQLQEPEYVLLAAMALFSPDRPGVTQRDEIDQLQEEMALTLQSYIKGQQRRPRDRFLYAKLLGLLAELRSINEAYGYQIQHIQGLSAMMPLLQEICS
How it was run: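 Quantitative HTS in double-stable HepG2-CYP2B6-hCAR cells. After 4 h plating, cells get compound (15 concentrations) and CITCO at 50 nM final, incubate 24 h at 37 C, then ONE-Glo luminescence is read.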

[9] = molecular target: Nuclear receptor subfamily 1 group I member 3 (Homo sapiens) (UniProt Q14994); assay: qHTS assay to identify small molecule agonists of the constitutive androstane receptor (CAR) signaling pathway (AID 1224839); note: nearly all actives have a fitted effect of over 15% in size; note: potency is the fitted concentration of half-maximal effect
How it was run: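 A 15-concentration quantitative screen uses HepG2 cells co-transfected stably with human CAR and CYP2B6-2.2kb reporter. Treatment lasts 24 h with 0.75 uM PK11195 final present; ONE-Glo luminescence is the signal.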

[10] = qHTS assay to identify small molecule antagonists of the estrogen related receptor signaling pathway with the pleiotropic PPARgamma coactivator (PGC) from Tox21 10K library - cell viability counter screen (AID 1224840; active = well fitted cell-killing curve with a large enough effect in the repeat runs, not every such curve was filed as active; note: nearly all actives have a fitted effect of over 40% in size; note: potency is the fitted concentration of half-maximal effect)
How it was run: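 Compounds in DMSO, alongside positive and negative controls, were pinned onto PGC/ERR cells (2,000 per well). Exposure lasted 17.5 hours at 37 C, followed by a 30-minute CellTiter-Fluor incubation and fluorescence reading.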

[11] = molecular target: Thyrotropin receptor (Homo sapiens) (UniProt P16473); assay: qHTS assay to identify small molecule agonists of the thyroid stimulating hormone receptor (TSHR) signaling pathway (AID 1224843; calls by dose curve; note: nearly all actives have a fitted effect of over 45% in size; note: potency is the fitted concentration of half-maximal effect)
Thyrotropin receptor (Homo sapiens), sequence (P16473 whole entry, looked up): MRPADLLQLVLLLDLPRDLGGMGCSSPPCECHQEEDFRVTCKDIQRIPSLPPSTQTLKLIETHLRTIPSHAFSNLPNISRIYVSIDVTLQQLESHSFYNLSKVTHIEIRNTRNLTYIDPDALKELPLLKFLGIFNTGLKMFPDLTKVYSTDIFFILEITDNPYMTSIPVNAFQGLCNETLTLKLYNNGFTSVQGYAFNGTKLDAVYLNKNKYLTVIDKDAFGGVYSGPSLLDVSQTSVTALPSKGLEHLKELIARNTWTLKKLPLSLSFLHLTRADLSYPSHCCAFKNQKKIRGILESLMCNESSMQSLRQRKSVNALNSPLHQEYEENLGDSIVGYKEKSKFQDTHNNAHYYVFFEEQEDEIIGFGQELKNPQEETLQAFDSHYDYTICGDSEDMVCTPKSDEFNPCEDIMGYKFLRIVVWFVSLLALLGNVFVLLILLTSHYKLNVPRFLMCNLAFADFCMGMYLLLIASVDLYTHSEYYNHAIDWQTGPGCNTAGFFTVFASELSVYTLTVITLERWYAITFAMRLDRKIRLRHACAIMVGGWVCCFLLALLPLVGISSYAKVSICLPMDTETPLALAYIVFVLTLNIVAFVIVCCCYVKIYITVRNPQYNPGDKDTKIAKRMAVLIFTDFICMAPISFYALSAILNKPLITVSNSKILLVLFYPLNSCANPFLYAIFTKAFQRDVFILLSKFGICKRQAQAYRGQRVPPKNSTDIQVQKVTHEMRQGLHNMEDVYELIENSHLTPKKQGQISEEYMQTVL
How it was run: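 HEK293 cells stably bearing the thyrotropin receptor were plated at 800 cells/well and challenged with compound (30 min, RT). Accumulated cAMP was quantified via cAMP-d2 competing for cryptate-tagged antibody.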

[12] = qHTS assay to identify small molecule agonists of the RXR signaling pathway - cell viability counter screen (AID 1159529); note: nearly all actives have a fitted effect of over 50% in size; note: potency is the fitted concentration of half-maximal effect
How it was run: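 Cell viability is measured by CellTiter-Glo luminescence, 30 min at room temperature, in wells already read for beta-lactamase. Engineered HEK 293T cells (RXR-alpha-UAS-bla) are dosed 16 hr at 37 C. Tetraoctyl ammonium bromide serves as positive control.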

[13] = qHTS assay to identify small molecule antagonists of the estrogen related receptor signaling pathway with the pleiotropic PPARgamma coactivator (PGC) from Tox21 10K library (AID 1224841; call rule not given here; note: series mostly up to about 92 µM; actives are mostly falling curves and most rising ones were filed inactive; nearly all actives have a fitted effect of over 50% in size)
How it was run: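 Compound exposure ran 18 hours at 37 C in PGC/ERR cells (2,000/well) that had first rested 6 hours in a 37 C/5% CO2 incubator. Luciferase activity was then detected with One-Glo after a 30-minute room-temperature step.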

[14] = qHTS assay to identify small molecule agonists of the estrogen related receptor signaling pathway with the pleiotropic PPARgamma coactivator (PGC) from Tox21 10K library (AID 1224842); note: nearly all actives have a fitted effect of over 15% in size; note: potency is the fitted concentration of half-maximal effect
How it was run: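 Luminescence from One-Glo (30 min, room temperature) measured after PGC/ERR cells had 18 h at 37 C with pinned compound (23 nL in DMSO). Cells had been seeded at 2,000 per well and pre-incubated 6 h.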

| SMILES | Potency [1] | Potency [2] | Potency [3] | Potency [4] | Potency [5] | Potency [6] | Potency [7] | Potency [8] | Potency [9] | Potency [10] | Potency [11] | Potency [12] | Potency [13] | Potency [14] |
| --- | --- | --- | --- | --- | --- | --- | --- | --- | --- | --- | --- | --- | --- | --- |
| c1ccc2sc(SNC3CCCCC3)nc2c1 | inactive | inactive | 30.3 µM (active) and 68.6 µM (active) | inactive | 11.1 µM (active) and 22.4 µM (active) | inactive | inactive | inactive | 53.9 µM (active) | inactive | inactive | – | – | – |
| Clc1ccc(Cl)c(Cl)c1 | – | inactive | inactive | inactive | – | inactive | inactive | inactive | inactive | inactive | 2.98 µM (active) and inactive | inactive | inactive | inactive |
| CCC1(CCC(C)C)C(=O)NC(=O)NC1=O | inactive | inactive | inactive | inactive | inactive | inactive | inactive | inactive | inactive | inactive | – | – | – | – |
| CCOP(=S)(OCC)SCSc1cc(Cl)ccc1Cl | – | inactive | inactive | inactive | inactive | inactive | inactive | inactive | inactive | inactive | inactive | inactive | – | – |
| CN(C)c1ccc(N=O)cc1 | – | 24.4 µM (active) | – | 27.4 µM (active) and 48.6 µM (active) | – | 27.4 µM (active) and 43.3 µM (active) | 30.7 µM (active) and 27.3 µM (active) | – | 4.87 µM (active) | 19.4 µM (active) and 30.6 µM (active) | – | 34.8 µM (active) | inactive | 9.72 µM (active) and 8.63 µM (active) |
| OC[P+](CO)(CO)CO | inactive | inactive | inactive | inactive | inactive | inactive | inactive | inactive | – | inactive | inactive | – | – | – |
| C=CC(C)(CCC=C(C)C)OC(=O)c1ccccc1N (stereo not given) | – | inactive | inactive | inactive | – | inactive | inactive | – | inactive | inactive | inactive | inactive | – | – |
| CC(CC(C(N)=O)(c1ccccc1)c1ccccc1)N(C)C (stereo not given) | – | – | – | inactive | inactive | inactive | inactive | – | – | inactive | inactive | inactive | – | – |
| Clc1ccc2ccccc2c1 | inactive | inactive | inactive | inactive | inactive | inactive | inactive | inactive | inactive | inactive | inactive | – | – | – |
